This note sets out measurements from PubChem BioAssay (EPA / NIEHS).

Results filed as inconclusive are left out. Calls of active or inactive are those of the source. Rule for the calls: active = hit-call score of the fitted dose curve at least 0.9, where 1 is the maximum; inconclusive = response in the unintended direction; inactive = score below 0.9.

human Adenosine A2a Receptor (AdoRA2a), ADORA2A (gene 135), sequence (P29274 whole entry, looked up): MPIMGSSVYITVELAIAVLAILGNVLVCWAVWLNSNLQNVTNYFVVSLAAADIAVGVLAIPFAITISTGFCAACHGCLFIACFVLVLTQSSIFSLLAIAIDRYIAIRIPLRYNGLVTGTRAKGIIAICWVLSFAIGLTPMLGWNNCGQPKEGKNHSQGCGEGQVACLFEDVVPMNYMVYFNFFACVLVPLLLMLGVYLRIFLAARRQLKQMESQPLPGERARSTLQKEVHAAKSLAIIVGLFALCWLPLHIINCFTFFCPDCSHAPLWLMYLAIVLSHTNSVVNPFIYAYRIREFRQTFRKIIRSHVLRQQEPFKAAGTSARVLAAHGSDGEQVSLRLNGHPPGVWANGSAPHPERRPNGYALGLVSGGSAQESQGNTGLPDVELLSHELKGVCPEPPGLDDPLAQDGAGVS

In this test the target is human Adenosine A2a Receptor (AdoRA2a), ADORA2A (gene 135) (UniProt P29274). In words: NVS_GPCR_hAdoRA2a: NovaScreen (NVS) G Protein-Coupled Receptor Assay for human Adenosine A2a Receptor (AdoRA2a) (AID 2283256). The method, boiled down:
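Cell-free radioligand binding on membranes from HEK293 expressing the receptor; competitive displacement read 1.5 h after dosing by filter-based scintillation counting. Primary screen in duplicate at 25 uM; actives followed in concentration series, with DMSO as baseline.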
Turning to `O=C1OCc2ccccc21`, the result was inactive.
A word on the AC50: it is the concentration giving half of the maximal activity seen. In the case of `O=C(c1ccc(OCCN2CCCCC2)cc1)c1c(-c2ccc(O)cc2)sc2cc(O)ccc12`, the AC50 is 6.13 µM (active).
Turning to `C#C[C@]1(O)CC[C@H]2[C@@H]3CCc4cc(O)ccc4[C@H]3CC[C@@]21C`, the AC50 was 6.76 µM (active).
